Consider 40 compounds from PubChem BioAssay (EPA / NIEHS).

Activity calls are given as the source filed them. The calls were made as follows: active = hit-call score of the fitted dose curve at least 0.9, where 1 is the maximum; inactive = score below 0.9.

The assay can be described thus: APR_HepG2_MitoMembPot_1hr: Apredica 1-hour HepG2 Assay for Mitochondrial Membrane Potential (AID 2282675). Particulars: imaging, actives raise or lower the signal. How it is done:
APR_HepG2_1hr is a cell-based, multiplexed-readout assay that uses HepG2, a human liver cell line, with measurements taken at 1 hour after chemical dosing in a 384-well plate.APR_HepG2_MitoMembPot_1hr is one of 10 assay component(s) measured or calculated from the APR_HepG2_1hr assay. It is designed to make measurements of dye binding, a form of membrane potential reporter, as detected with fluorescence intensity signals by HCS Fluorescent Imaging technology.Data from the assay component APR_HepG2_MitoMembPot_1hr was analyzed into 1 assay endpoint. This assay endpoint, APR_HepG2_MitoMembPot_1hr, was analyzed with bidirectional fitting relative to DMSO as the negative control and baseline of activity. Using a type of membrane potential reporter, gain or loss-of-signal activity can be used to understand changes in the signaling. Furthermore, this assay endpoint can be referred to as a primary readout, because this assay has produced multiple assay endpoints where this one serves a signaling function. To generalize the intended target to other relatable targets, this assay endpoint is annotated to the cell morphology intended target family, where the subfamily is organelle conformation.
Cells were treated with dimethyl sulfoxide (DMSO) as a solvent control at a final concentration of 0.5% v/v or with compounds in DMSO with a resulting final DMSO concentration of 0.5% v/v. Compound treatment was done at concentrations of 0.39, 0.78, 1.56, 3.12, 6.24, 12.5, 25, 50, 100, and 200 uM in duplicate on each plate. Cells were treated with compounds for 1, 24, or 72 hr. Carbonyl […] m-chloro-phenylhydrazone (CCCP) and taxol were used as positive controls for mitochondrial function and cytoskeletal stability, respectively; DMSO served as the negative control for this experiment. Cells were fixed by the direct addition of 50 uL formaldehyde in Hank's Balanced Salt Solution (HBSS) to a final concentration of 3.7%. After incubation in the fixation medium for 30 min at room temperature (293-298 K), cells were rinsed twice with HBSS and treated with cell permeabilization buffer (16 uL of 0.5% Triton X-100) for 10 min at room temperature (293-298 K) before labeling. For mitochondrial membrane potential and mitochondrial measurements, pre-fixed cells were incubated with 50 uL of MitoTracker Red CMXRos (Invitrogen) at a concentration of 250 nM for 30 min before fixation. In the remaining cases, post-fixed cells were labeled by incubation with a multiplexed mixture of primary antibodies in HBSS for 60 min at room temperature (293-298 K) to detect immunoreactivity of c-Jun (1:500), phospho-histone H3 (1:100), phospho-histone H2A.x (1:200), p53 (1:400), alpha-tubulin (1:200) and Hoechst 33342 (2 ug/mL). Cells were labeled for multiplexed imaging on two separate plates: a) Hoechst 33342, MitoTracker Red, phospho-histone H3, and alpha-tubulin, and b) Hoechst 33342, phospho-histone H2A.x, and c-Jun. A final rinse with HBSS (50 uL) was performed before analysis. The primary and secondary antibodies for the proteins were phospho-histone H3 (rabbit anti-phospho-histone H3 and FITC-donkey anti-rabbit IgG), phospho-histone H2A.x (mouse anti-phospho-histone H2A.x and FITC-donkey anti-mouse IgG), c-Jun (rabbit anti-phospho-c-Jun and Cy3-donkey anti-rabbit IgG), p53 (sheep anti-p53 and Cy5-donkey anti-sheep IgG), alpha-tubulin (mouse anti-alpha-tubulin and Cy5-donkey anti-mouse IgG). These antibodies are available as the CellCiphr HepG2 assay kit (Millipore).Digital images of each well were captured using a Cellomics ArrayScan VTI (Thermo Scientific Cellomics) (0.8 NA objective, 0.63x optical coupler, and XF-93 filter set) at 20x magnification. The images were acquired using the autofocus feature of the ArrayScan instrument, which entails the following steps. First, the camera focuses on channel 1 (Hoechst 33342), where nuclei are identified. Second, a Z offset of 1 um is used for capturing mitochondria (MitoTracker Red). […]
Take `C#CCOC(=O)[C@@H](C)Oc1ccc(Oc2ncc(Cl)cc2F)cc1`: the compound was called inactive.

Regarding `CCCOC(=O)NCCCN(C)C`, the compound was classed as inactive.

Turning to `N#CSCSc1nc2ccccc2s1`, the outcome was inactive.

With `CCCCOC(=O)C(C)Oc1ccc(Oc2ccc(C(F)(F)F)cn2)cc1` (stereo not given), the outcome was inactive.

Take `CCC(O)=C1C(=O)CC(C(=O)O)CC1=O` (stereo not given): the result was inactive.

For `CCN(CC)C(=O)c1cccc(C)c1`, the call was inactive.

Regarding `C=CCOC(Cn1ccnc1)c1ccc(Cl)cc1Cl` (stereo not given), the result was inactive.

Take `CCOC(=O)[C@H](C)Oc1ccc(Oc2nc3ccc(Cl)cc3o2)cc1`: the outcome was inactive.

`S=C(S)NCCNC(=S)S.[Mn+2].[S-]C([S-])=NCCN=C([S-])[S-].[Zn+2]`: the compound was classed as inactive.

As for `CCC(C)OC(=O)N1CCCCC1CCO` (stereo not given), the outcome was inactive.

Turning to `CC1(C)C(C=C(Cl)Cl)C1C(=O)OCc1cccc(Oc2ccccc2)c1` (stereo not given), the call was inactive.

For `CCCCC(CC)CN1C(=O)C2C3C=CC(C3)C2C1=O` (stereo not given), the compound was classed as inactive.

For the compound `CCN(Cc1c(F)cccc1Cl)c1c([N+](=O)[O-])cc(C(F)(F)F)cc1[N+](=O)[O-]`, the compound was called inactive.

`COc1nc(C)nc(NC(=O)NS(=O)(=O)c2ccccc2OCCCl)n1`: the call was inactive.

Consider `CSC(=O)c1cccc2nnsc12`, for which the compound was called inactive.

In the case of `O=C(O)C1(C(=O)Nc2ccc(Cl)cc2Cl)CC1`, the call was inactive.

Regarding `COCCO`, the call was inactive.

For the compound `CCOC(=O)C(C)Oc1ccc(Oc2nc3ccc(Cl)cc3o2)cc1` (stereo not given), the compound was classed as inactive.

Consider `Cc1nn(C)c(Oc2ccccc2)c1C=NOCc1ccc(C(=O)OC(C)(C)C)cc1`, for which the result was inactive.

`CCCN(CCC)c1c([N+](=O)[O-])cc(C(F)(F)F)c(N)c1[N+](=O)[O-]`: the outcome was inactive.

`CCCCCCC(C)OC(=O)COc1nc(F)c(Cl)c(N)c1Cl` (stereo not given): the call was inactive.

Take `COC(=O)c1cccc(C)c1S(=O)(=O)NC(=O)Nc1nc(OCC(F)(F)F)nc(N(C)C)n1`: the compound was classed as inactive.

For the compound `CCCCOCCOCCOCc1cc2c(cc1CCC)OCO2`, the result was inactive.

In the case of `COC(=O)c1ccccc1S(=O)(=O)NC(=O)Nc1nc(OC(F)F)cc(OC(F)F)n1`, the compound was called inactive.

As to `CC(C)(C)[C@@H](O)[C@@H](Cc1ccc(Cl)cc1)n1cncn1`, the result was inactive.

Consider `COc1c(Cl)ccc(Cl)c1C(=O)O`, for which the result was inactive.

For `c1ccc2[nH]c(-c3cscn3)nc2c1`, the compound was called inactive.

As for `CN(C)C(=O)Nc1ccc(Cl)c(Cl)c1`, the compound was called inactive.

As for `CCOC(=O)C(C)Oc1ccc(Oc2cnc3cc(Cl)ccc3n2)cc1` (stereo not given), the result was inactive.

For `CCCCCOC(=O)COc1cc(N2C(=O)C3=C(CCCC3)C2=O)c(F)cc1Cl`, the call was inactive.

For `COC(=O)c1c(Cl)nn(C)c1S(=O)(=O)NC(=O)Nc1nc(OC)cc(OC)n1`, the outcome was inactive.

Consider `CCNc1nc(N)nc(Cl)n1`, for which the outcome was inactive.

Turning to `CCSC(=O)N(CC(C)C)CC(C)C`, the compound was called inactive.

On to `COC(=O)CSc1cc(N=c2sc(=O)n3n2CCCC3)c(F)cc1Cl`, for which the compound was classed as inactive.

Usually AC50 stands for the concentration giving half of the maximal activity seen. In the case of `Oc1ccc(C(c2ccc(O)cc2)C(Cl)(Cl)Cl)cc1`, the AC50 is 87 µM (active).

With `OB(O)O`, the outcome was inactive.

Turning to `COC(=O)c1ccc(CNS(C)(=O)=O)cc1S(=O)(=O)NC(=O)Nc1nc(OC)cc(OC)n1`, the outcome was inactive.

Consider `CCCCC(CC)COC(=O)c1ccccc1C(=O)O` (stereo not given), for which the call was inactive.

As to `CCOC(=O)NCCOc1ccc(Oc2ccccc2)cc1`, the compound was classed as inactive.

As for `O=C(Nc1ccc([N+](=O)[O-])cc1Cl)c1cc(Cl)ccc1O`, the AC50 is 1.94 µM (active).
